Measurements: PubChem BioAssay (NCATS)
Inconclusive results are not listed. Activity calls are given as the source filed them. Calls come from the whole dose curve; as a rule, active = well fitted inhibition curve with a large enough effect; inconclusive = small, poorly fitted or top-dose-only effect; inactive = no such curve, though single readings can be large or run the other way.

Assay: Primary qHTS for inhibitors of La Crosse Virus (LACV) - induced cell death in SH-SY5Y cells (AID 1508616);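 note: top concentration of the series differs between compounds; 0% = infected DMSO wells and 100% = uninfected DMSO wells; higher means more rescue of cells from virus-induced death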
Details: SH-SY5Y LACV cytopathicity rescue, ATP luminescence, 6 d; series mostly up to 4.29 µM; activity change: at the top concentration
Source text: Assay Provider: Karin Peterson Ph.D.
National Institute of Allergy and Infection Diseases, National Institute of Health
La Crosse Virus (LACV) is a California serogroup mosquito-borne arbovirus, family Peribunyaviridae, which is an endemic pathogen in North America and can induce a rare, life-threatening neurological disease in children. LACV was first isolated in the early 1960s, from a summer "rural encephalitis" case in La Crosse, Wisconsin, USA. Since then, LACV encephalitis cases have been found in more than twenty states, with most cases in the Mississippi and Ohio River basins. The life cycle of LACV is maintained between the vector, the eastern tree-hole mosquito Aedes triseriatus, and vertebrate hosts including eastern gray squirrels (Sciurus carolinensis) and chipmunks (Tamiasstriatus grinseus). […] Most LACV infections in humans are asymptomatic or induce mild clinical symptoms of fever, headache, lethargy and vomiting. However, in some cases LACV can cause severe neuroinvasive disease, including encephalitis, meningitis, and meningoencephalitis, requiring hospitalization. To date, there is neither a licensed vaccine nor a Food and Drug Administration (FDA) approved antiviral therapy available to prevent or treat LACV encephalitis. The primary treatment for viral encephalitis is palliative care due to the lack of therapeutics. In the current study, we conducted a screen of 4,096 FDA approved and bioactive small molecules against LACV, by screening for rescue of LACV-induced cell death in SH-SY5Y cells.
LACV-induced cytopathicity assay
SEQUENCE No. (1,2, 3, etc.); […] (e.g., Cells, Incubation, Reagent, etc.); VALUE and DESCRIPTION.
1. Reagent; 2 uL; Cell solution.
3. Compounds; 23nL; Compound library
4. Reagent; 12 uL; LACV virus
6. Reagent; 24 uL; ATPLite (PerkinElmer)
7. Time; 5 min; Room temperature
8. Detection; Luminescence; View
NOTES (numbers refer to sequence above)
1. Seed 6000 SH-SY5Y cells (ATCC CRL-2266) in 2 microL/well media (DMEM/F12 10% FBS, 1x L-Glutamine, 1x Pyruvate, 1x NEAA, 1x Pen/Strep) in 384-well assay plates (tissue culture treated, white, solid bottom).
2. Incubate at 37 degrees C with 5% CO2 for 24 hr.
3. Dispense 23 nL/well compounds in DMSO via pin transfer.
4. Dispense 12 microL/well of LACV (LACV/human/1978) in media at 0.01 MOI.
5. Incubate at for 6 days at 37C 5% CO2
6. Dispense 24 microL/well of ATPLite 1step Luminescence assay system (PerkinElmer).
7. Incubate for 5 min at room temperature.
8. Read luminescence signal (Viewlux plate reader, PerkinElmer). Data was normalized with DMSO control wells containing LACV as 0%, and DMSO control wells without virus as 100%.

Row | Compound | activity change | outcome
1 | CC(C)C(Br)C(=O)NC(N)=O (stereo not given) | -2.58% (inactive) | –
2 | O=C(CBr)Nc1ccc(Cl)cc1C(=O)c1ccccc1F | 36.2% (inactive) | –
3 | CCCCC1C(=O)NC(=O)N(C2CCCCC2)C1=O (stereo not given) | -0.176% (inactive) | –
4 | C[C@H](CN1CCOCC1)C(C(=O)N1CCCC1)(c1ccccc1)c1ccccc1 | 4.63% [at 9.63 µM] (inactive) | –
5 | C1CN2CCC1CC2 | -7.8% (inactive) | –
6 | O=C(CCl)c1ccc(Cl)cc1Cl | -1.95% (inactive) | –
7 | Sc1ccccc1Cl | 3.56% (inactive) | –
8 | CCOC(=O)NC(C)(C)Cc1ccc(Cl)cc1 | -13.8% (inactive) | –
9 | C[C@]12CC[C@H]3[C@@H](CC=C4C[C@@H](O)CC[C@@]43C)[C@@H]1CC[C@@H]2O | -9.44% (inactive) | –
10 | C[C@]12Cc3nonc3C[C@@H]1CC[C@@H]1[C@@H]2CC[C@@]2(C)[C@H]1CC[C@]2(C)O | 32.5% (inactive) | –
11 | CC1COC2(c3ccccc3Cl)c3cc(Cl)ccc3NC(=O)CN12 (stereo not given) | -5.93% (inactive) | –
12 | NC1(c2ccccc2)CCCCC1 | 3.9% [at 8.54 µM] (inactive) | –
13 | c1cc2c(c(N3CCNCC3)c1)OCCO2 | 11.2% (inactive) | –
14 | CCCCCCCCCCCC[N+](C)(C)CCOc1ccccc1 | 18.7% (inactive) | –
15 | CCC1(c2ccccc2)CCC(=O)NC1=O (stereo not given) | 9.23% (inactive) | –
16 | Cc1nnc2n1-c1sc(CCC(=O)N3CCOCC3)cc1C(c1ccccc1Cl)=NC2 | -13.9% (inactive) | –
17 | CCCCCCCCC(=O)NCc1ccc(O)c(OC)c1 | -3.73% (inactive) | –
18 | Nc1ccccc1C(=O)OCC(O)CO (stereo not given) | -5.88% (inactive) | –
19 | C[C@H]1CNCCc2ccc(Cl)cc21 | -15.5% (inactive) | –
20 | CC(=O)OC1(c2ccccc2)CCN(CCc2ccccc2)CC1 | -9.87% [at 9.63 µM] (inactive) | –

Row | Compound | activity change | outcome
21 | ClC1=C(Cl)C2(Cl)C(CBr)CC1(Cl)C2(Cl)Cl (stereo not given) | 8.97% (inactive) | –
22 | CC1N=C(N)OC1c1ccccc1 (stereo not given) | 3.54% [at 8.54 µM] (inactive) | –
23 | CN(C)CCc1c[nH]c2cccc(O)c12 | -3.39% [at 8.54 µM] (inactive) | –
24 | CCc1ccc(C2CCNCC2)cc1 | -13.8% (inactive) | –
25 | CCN(CC)C(C)C(=O)c1ccccc1 (stereo not given) | 26.1% (inactive) | –
26 | Clc1ccc(CO/N=C(\Cn2ccnc2)c2ccc(Cl)cc2Cl)c(Cl)c1 | 30.3% (inactive) | –
27 | CN1[C@@H]2CC[C@H]1CC(OC(=O)c1cc(Cl)cc(Cl)c1)C2 (stereo not given in full) | -3.42% (inactive) | –
28 | O=C(O)CCCCCCNC1c2ccccc2CCc2ccccc21 | -19.1% (inactive) | –
29 | CCC(=O)C(CCN(C)C)(c1ccccc1)c1ccccc1 | -13.7% (inactive) | –
30 | CCC(=O)O[C@H]1CC[C@H]2[C@@H]3CCC4=CC(=O)CC[C@]4(C)[C@H]3CC[C@]12C | -5.16% (inactive) | –
31 | NC(=O)CN1CCCC1=O | – | inactive
32 | COc1cc(C[C@@H](C)N)c(OC)cc1Br | -9.41% [at 9.63 µM] (inactive) | –
33 | COc1cc(CC(C)N)cc2c1OCO2 (stereo not given) | -18% [at 9.63 µM] (inactive) | –
34 | O=C(CCCCl)c1ccc(F)cc1 | 4.97% (inactive) | –
35 | CCOC(=O)C(c1c(O)c2ccccc2oc1=O)c1c(O)c2ccccc2oc1=O | 18.6% (inactive) | –
36 | CCOC(=O)c1cncn1C(C)c1ccccc1 (stereo not given) | 3.14% (inactive) | –
37 | CN1C[C@@H](NS(=O)(=O)N(C)C)C[C@@H]2c3cccc4c3c(cn4C)C[C@H]21 | 9.52% (inactive) | –
38 | OC(O)C(Cl)(Cl)Cl | 2.99% (inactive) | –
39 | CCN(Cc1ccc(Cl)nc1)/C(=C/[N+](=O)[O-])NC | 2.14% (inactive) | –
40 | CN1CCc2cc(Cl)c(O)cc2[C@H]2c3ccccc3CC[C@@H]21 | 12.5% (inactive) | –
